Measured values: PubChem BioAssay (Tox21)
Inconclusive results are not listed. The source made the active and inactive calls. Unless noted, calls come from the whole dose curve; as a rule, active = well fitted curve in the direction sought with a large enough effect in the repeat runs; inconclusive = weak or mixed curves; inactive = no such curve, though single readings can be large; an effect the other way counts as inactive or inconclusive.

Legend:
[1] = qHTS assay to identify small molecule agonists of the hypoxia (HIF-1) signaling pathway (AID 1224846; active = well fitted activation curve with a large enough effect in the signal ratio in the repeat runs, not every such curve was filed as active; the % refers to the signal ratio)
Procedure, shortened: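 ME-180 HRE-bla reporter cells; compounds in DMSO, 17 h at 37C; read-out beta-lactamase via CCF4-AM FRET.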

[2] = qHTS assay to identify small molecule antagonists of the estrogen related receptor (ERR) signaling pathway from Tox21 library (AID 1224848); note: nearly all actives have a fitted effect of over 50% in size; note: potency is the fitted concentration of half-maximal effect
Procedure, shortened: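 First, 2,000 ERR cells per well were plated and held 6 h at 37 C/5% CO2. Next, compounds in DMSO were pinned in and left 18 h at 37 C. Finally, ONE-Glo was added and luminescence read after 30 min at room temperature.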

[3] = qHTS assay to identify small molecule agonists of the estrogen related receptor (ERR) signaling pathway from Tox21 library (AID 1224849; calls by dose curve; note: nearly all actives have a fitted effect of over 15% in size); settings: ERR reporter cell line, ONE-Glo luciferase, 18 h; at 92.4 µM (top of the series) unless noted
Procedure, shortened: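 Luciferase activity in ERR pathway reporter cells served as the agonist readout; exposure lasted 18 h at 37 C, with ONE-Glo detection after 30 min at room temperature.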

[4] = qHTS RealTime-Glo MT Cell Viability Assay in HEK293 cells - 32 hour (AID 1224868); note: nearly all actives have a fitted effect of over 50% in size; note: potency is the fitted concentration of half-maximal effect
Procedure, shortened: (§1)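 Homogeneous bioluminescent viability format in HEK293 cells (600 cells/well). Following 5 h at 37 C/5% CO2, 23 nL compound was pintooled; the signal was measured repeatedly during 40 h incubation.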

[5] = A CellTox Green Cytotoxicity Assay to monitor cytotoxicity in HEK293 cells - 0 hour (AID 1224869); note: nearly all actives have a fitted effect of over 50% in size
Procedure, shortened: (§2)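 Real-time, in one plate: 600 HEK293 cells/well with dead-cell DNA dye, pinned compound after 5 h, 37 C incubation over 40 h; viable cells give no appreciable fluorescence.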

[6] = A CellTox Green Cytotoxicity Assay to monitor cytotoxicity in HEK293 cells - 40 hour (AID 1224871); note: nearly all actives have a fitted effect of over 45% in size; note: potency is the fitted concentration of half-maximal effect
Procedure, shortened: as §2

[7] = qHTS RealTime-Glo MT Cell Viability Assay in HEK293 cells - 16 hour (AID 1224872); note: nearly all actives have a fitted effect of over 50% in size; note: potency is the fitted concentration of half-maximal effect
Procedure, shortened: as §1

[8] = qHTS RealTime-Glo MT Cell Viability Assay in HEK293 cells - 40 hour (AID 1224874); settings: RealTime-Glo luminescence; max response: stronger effect = lower value; note: nearly all actives have a fitted effect of over 50% in size; note: potency is the fitted concentration of half-maximal effect
Procedure, shortened: (§3)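 Kinetic, non-lysing viability readout. Seed HEK293 (600/well) with reagent, incubate 5 h at 37 C/5% CO2, pin 23 nL compound in DMSO, incubate at 37 C, read luminescence at 0, 8, 16, 24, 32, 40 h.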

[9] = A CellTox Green Cytotoxicity Assay to monitor cytotoxicity in HepG2 cells - 16 hour (AID 1224876); note: nearly all actives have a fitted effect of over 45% in size; note: potency is the fitted concentration of half-maximal effect
Procedure, shortened: (§4)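 Cytotoxicity was tracked as dead-cell DNA fluorescence in HepG2 cells treated with test compounds at 37 C; each time-point value comes from one kinetic series spanning 0, 8, 16, 24, 32 and 40 h.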

[10] = A CellTox Green Cytotoxicity Assay to monitor cytotoxicity in HepG2 cells - 24 hour (AID 1224878); note: nearly all actives have a fitted effect of over 45% in size; note: potency is the fitted concentration of half-maximal effect
Procedure, shortened: as §4

[11] = A CellTox Green Cytotoxicity Assay to monitor cytotoxicity in HepG2 cells - 40 hour (AID 1224879); note: nearly all actives have a fitted effect of over 40% in size; note: potency is the fitted concentration of half-maximal effect
Procedure, shortened: as §4

[12] = qHTS RealTime-Glo MT Cell Viability Assay in HEK293 cells - 0 hour (AID 1224880); note: nearly all actives have a fitted effect of over 45% in size; note: potency is the fitted concentration of half-maximal effect
Procedure, shortened: as §3

[13] = A CellTox Green Cytotoxicity Assay to monitor cytotoxicity in HEK293 cells - 32 hour (AID 1224881); note: nearly all actives have a fitted effect of over 40% in size; note: potency is the fitted concentration of half-maximal effect
Procedure, shortened: as §2

[14] = A CellTox Green Cytotoxicity Assay to monitor cytotoxicity in HepG2 cells - 0 hour (AID 1224882); note: nearly all actives have a fitted effect of over 35% in size
Procedure, shortened: as §4

[15] = qHTS RealTime-Glo MT Cell Viability Assay in HepG2 cells - 24 hour (AID 1224867); note: nearly all actives have a fitted effect of over 50% in size; note: potency is the fitted concentration of half-maximal effect
Procedure, shortened: (§5)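 Cell number in HepG2 cultures estimated from NanoLuc luminescence generated by metabolic reduction of a prosubstrate by living cells. The homogeneous, nonlytic format allowed repeated reads at 0, 8, 16, 24, 32 and 40 h of compound exposure.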

[16] = qHTS RealTime-Glo MT Cell Viability Assay in HepG2 cells - 40 hour (AID 1224870); note: nearly all actives have a fitted effect of over 50% in size; note: potency is the fitted concentration of half-maximal effect
Procedure, shortened: (§6)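 HepG2 cells mixed with RealTime-Glo MT reagents (NanoLuc plus cell-permeant prosubstrate) were seeded at 600 cells/well, incubated 5 h at 37 C/5% CO2, then pinned with compounds in DMSO; nonlytic luminescence tracked viability during 40 h treatment.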

[17] = qHTS RealTime-Glo MT Cell Viability Assay in HepG2 cells - 8 hour (AID 1224873); note: nearly all actives have a fitted effect of over 55% in size; note: potency is the fitted concentration of half-maximal effect
Procedure, shortened: as §6

[18] = A CellTox Green Cytotoxicity Assay to monitor cytotoxicity in HEK293 cells - 24 hour (AID 1224875); note: nearly all actives have a fitted effect of over 45% in size; note: potency is the fitted concentration of half-maximal effect
Procedure, shortened: as §2

[19] = qHTS RealTime-Glo MT Cell Viability Assay in HepG2 cells - 32 hour (AID 1224877); note: nearly all actives have a fitted effect of over 55% in size; note: potency is the fitted concentration of half-maximal effect
Procedure, shortened: as §5

[20] = qHTS assay to identify small molecule agonists of H2AX - cell viability counter screen (AID 1224847; calls by dose curve; note: nearly all actives have a fitted effect of over 30% in size; note: potency is the fitted concentration of half-maximal effect)
Procedure, shortened: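 For this counter screen, overnight-attached CHO-K1 cells received test compounds (15 concentrations, 0.76% DMSO final); 3 hr later at 37C, CellTiter-Glo reagent was added and luminescence recorded after 30 min at room temperature.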
% is set by controls: 0 for no effect and ±100 for the full control effect.

CC(C(O)c1ccccc1)N(C)CCOC(c1ccccc1)c1ccccc1 (stereo not given)
active: Potency [2] 23.7 µM | Potency [4] 23.9 µM | Potency [6] 26.8 µM | Potency [7] 21.3 µM | Potency [8] 23.9 µM | Potency [9] 23.9 µM | Potency [10] 26.8 µM | Potency [11] 26.8 µM | Potency [13] 26.8 µM
inactive: outcome [1] | activity change, positive = activation [3] -45.6% [at 42.5 µM] | Potency [5] | Potency [12] | Potency [14]

c1ccc2c(c1)CCC2
inactive: outcome [1] | Potency [15] | Potency [4] | Potency [5] | Potency [16] | Potency [6] | Potency [7] | Potency [17] | max response [8] 5.18% | Potency [18] | Potency [9] | Potency [19] | Potency [10] | Potency [11] | Potency [12] | Potency [13] | Potency [14]

CCCCCCCCCCCCCCNCCO
inactive: outcome [1] | Potency [14]
active: Potency [15] 13.4 µM | Potency [4] 13.4 µM | Potency [16] 10.7 µM | Potency [6] 19 µM | Potency [7] 21.3 µM | Potency [17] 19 µM | Potency [8] 12 µM | Potency [18] 19 µM | Potency [9] 10.7 µM | Potency [19] 10.7 µM | Potency [10] 7.56 µM | Potency [11] 7.56 µM | Potency [13] 19 µM

O=C1OC(=O)c2cccc3cccc1c23
inactive: outcome [1] | Potency [2] | Potency [15] | Potency [4] | Potency [5] | Potency [16] | Potency [6] | Potency [7] | Potency [17] | max response [8] -9.96% | Potency [18] | Potency [9] | Potency [19] | Potency [10] | Potency [11] | Potency [12] | Potency [14]

OCCCc1cccnc1
inactive: outcome [1] | Potency [15] | Potency [4] | Potency [5] | Potency [6] | Potency [7] | Potency [17] | max response [8] -2.22% | Potency [18] | Potency [9] | Potency [10] | Potency [11] | Potency [12] | Potency [13] | Potency [14]

CNCC[C@H](Oc1cccc2ccccc12)c1cccs1
inactive: outcome [1] | activity change, positive = activation [3] -62.1% [at 42.5 µM] | Potency [5]
active: Potency [15] 23.9 µM | Potency [4] 23.9 µM | Potency [16] 23.9 µM | Potency [7] 23.9 µM | Potency [9] 23.9 µM | Potency [19] 21.3 µM | Potency [10] 21.3 µM | Potency [11] 19 µM

Clc1cccnc1
inactive: outcome [1] | Potency [15] | Potency [4] | Potency [5] | Potency [16] | Potency [6] | Potency [7] | Potency [17] | max response [8] 0.202% | Potency [18] | Potency [9] | Potency [19] | Potency [10] | Potency [11] | Potency [12] | Potency [13] | Potency [14]

CCN(CC)CCSC(=O)C(c1ccccc1)c1ccccc1
inactive: outcome [1] | Potency [15] | Potency [4] | Potency [5] | Potency [16] | Potency [7] | Potency [17] | max response [8] -12.3% | Potency [9] | Potency [19] | Potency [10] | Potency [12] | Potency [14]

Cc1c(C)n(Cc2ccccc2)c2ccc(C(=O)OCCN(C)C)cc12
active: Potency [9] 23.9 µM | Potency [19] 23.9 µM | Potency [10] 23.9 µM | Potency [11] 23.9 µM
inactive: outcome [1] | Potency [2] | activity change, positive = activation [3] -7.81% [at 42.5 µM] | Potency [5] | Potency [7] | Potency [12] | Potency [14]

SCCCCCCCCS
active: Potency [9] 19.5 µM | Potency [10] 19.5 µM | Potency [11] 19.5 µM
inactive: outcome [1] | Potency [15] | Potency [4] | Potency [5] | Potency [16] | Potency [6] | Potency [7] | Potency [17] | max response [8] 9.16% | Potency [18] | Potency [19] | Potency [12] | Potency [13] | Potency [14]

CC(=O)Oc1ccc(C2(c3ccc(OC(C)=O)cc3)C(=O)Nc3ccccc32)cc1
inactive: Potency [20] | Potency [2] | activity change, positive = activation [3] -9.03% [at 42.5 µM] | Potency [15] | Potency [4] | Potency [5] | Potency [16] | Potency [6] | Potency [7] | Potency [17] | max response [8] -6.95% | Potency [18] | Potency [19] | Potency [10] | Potency [11] | Potency [12] | Potency [13] | Potency [14]

Cc1nc(Nc2ncc(C(=O)Nc3c(C)cccc3Cl)s2)cc(N2CCN(CCO)CC2)n1
inactive: outcome [1] | activity change, positive = activation [3] -44.6% [at 42.5 µM] | Potency [5] | Potency [6] | Potency [17] | Potency [18] | Potency [13] | Potency [14]
active: Potency [2] 8.41 µM | Potency [4] 30.1 µM | Potency [10] 26.8 µM | Potency [11] 26.8 µM | Potency [12] 26.8 µM

CC(C)(C)C1=CC(=O)C=C(C(C)(C)C)C1=O
inactive: outcome [1] | Potency [15] | Potency [4] | Potency [5] | Potency [16] | Potency [7] | Potency [17] | max response [8] 11.2% | Potency [9] | Potency [19] | Potency [10] | Potency [11] | Potency [12] | Potency [14]

C=C[C@](C)(O)CC[C@@H]1[C@@]2(C)CCCC(C)(C)[C@@H]2CC[C@@]1(C)O
active: Potency [20] 113 µM | Potency [2] 27.3 µM | Potency [15] 49 µM | Potency [4] 21.9 µM | Potency [16] 54.9 µM | Potency [6] 43.6 µM | Potency [7] 19.5 µM | Potency [17] 49 µM | Potency [8] 21.9 µM | Potency [9] 54.9 µM | Potency [19] 54.9 µM | Potency [10] 49 µM | Potency [11] 49 µM | Potency [13] 43.6 µM
inactive: activity change, positive = activation [3] -46.9% | Potency [5] | Potency [12] | Potency [14]
